Laboratory results published in PubChem BioAssay (NCI).
The panel holds about 79,000 compounds, 15% with a hit somewhere; the sample as a whole holds those more often. No stated cut-off is given here; in the data, active means growth inhibition above about 70%; inactive means the rest.

Experiments:
[1] = NCI Yeast Anticancer Drug Screen. Data for the rad50 strain (AID 155);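 further: 0% = growth of vehicle-only cultures of the same strain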; settings: S. cerevisiae rad50 strain growth inhibition; at 50.0 µM; hits give high values
Procedure, shortened: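 Yeast carrying a defined DNA repair defect were exposed to test compounds, and growth was compared with vehicle-treated controls to give percent inhibition.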

[2] = NCI Yeast Anticancer Drug Screen. Data for the mec2-1 strain (AID 157); settings: S. cerevisiae mec2-1 strain, at 50.0 µM, hits give high values
Procedure, shortened: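 Cells of the genetically defined mec2-1 yeast strain are incubated with test compound. Inhibition of growth is calculated against vehicle-treated controls.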

[3] = NCI Yeast Anticancer Drug Screen. Data for the sgs1 mgt1 strain (AID 161);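 further: 0% = growth of cultures given vehicle only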; settings: S. cerevisiae sgs1 mgt1 strain, at 50.0 µM, hits give high values
Procedure, shortened: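 Test agents were incubated with a DNA-repair-mutant yeast strain. Growth was then read and compared against vehicle-treated controls.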

[4] = NCI Yeast Anticancer Drug Screen. Data for the cln2 rad14 strain (AID 165);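 further: 0% = growth equal to vehicle treated cultures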; settings: S. cerevisiae cln2 rad14 strain, at 50.0 µM, hits give high values
Procedure, shortened: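 The screen exposed genetically defined yeast (cln2 rad14) to test compounds and scored growth inhibition relative to vehicle-treated controls.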

[5] = NCI Yeast Anticancer Drug Screen. Data for the bub3 strain (AID 167); settings: S. cerevisiae bub3 mutant strain, at 50.0 µM, hits give high values
Procedure, shortened: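 Compounds were applied to a genetically altered yeast strain carrying a cell-cycle control defect. Growth inhibition was scored against vehicle-treated controls.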

[6] = NCI Yeast Anticancer Drug Screen. Data for the mlh1 rad18 strain (AID 175); settings: S. cerevisiae mlh1 rad18 strain growth inhibition; at 50.0 µM; hits give high values
Procedure, shortened: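 Compound-treated yeast growth, normalised to vehicle controls. Strain bears defined DNA repair mutations.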

Measured: growth inhibition

NC(=O)CCN(CCC(N)=O)CCC(N)=O
inactive: [1] -9.25% | [2] 7.1% | [3] -3.3% | [4] -24.9% | [5] -4.15% | [6] -12.9%

O=Nc1c(-c2ccccc2)nnc(-c2ccccc2)c1N=O
inactive: [1] -24.9% | [2] 6.95% | [3] -0.3% | [4] -54.8% | [5] 34.7% | [6] -6.2%

Cn1cc(C2NC(=O)c3ccccc3N2)c2ccccc21 (stereo unspecified)
inactive: [1] -25.1% | [2] -15.7% | [3] -7.1% | [4] 12% | [5] -15% | [6] -11.7%

CC(C(=O)c1ccc(Cl)cc1)/C(=N/NC(=O)NN)C(=O)Nc1cccc(C(F)(F)F)c1 (stereo unspecified)
inactive: [1] -8.45% | [2] -16.6% | [3] -58.5% | [4] -56% | [5] 18.6% | [6] -6.95%

CCC(=O)OC1CCC2(C)C(=CCC3C2CCC2(C)C(C(C)CCCC(C)C)CCC32)C1 (stereo unspecified)
inactive: [1] 3.1% | [2] 7.6% | [3] -20.6% | [4] 4.45% | [5] -0.8% | [6] -12.2%

O=C(O)C1=C(C(=O)O)C2CCC1C2
inactive: [1] -25.1% | [2] -33.5% | [3] -23.2% | [4] 2.65% | [5] -11.8% | [6] -14.4%

Clc1cnc(Oc2ccccc2)c2ccccc12
inactive: [1] 2.3% | [2] -22.2% | [3] -10.2% | [4] -37.4% | [5] -1.5% | [6] -9.35%

COC(C(=O)[O][Ge]([CH3])([CH3])[CH3])c1ccccc1 (stereo unspecified)
inactive: [1] 13.8% | [2] -17.8% | [3] -6.85% | [4] 31.4% | [5] -2.15% | [6] -9.25%

Cc1ccc(S(=O)(=O)Oc2ccc(-c3ccc([N+](=O)[O-])cc3)cc2)cc1
inactive: [1] 1.5% | [2] 19.2% | [3] 15.4% | [4] -6.9% | [5] -1.8% | [6] 7.05%

Cc1cccc(N2CC3CC4C=CC3(C2)O4)c1 (stereo unspecified)
inactive: [1] 13.7% | [2] 7.65% | [3] 4.45% | [4] -15.2% | [5] 22.1% | [6] 13.1%

S=C(NCc1ccncc1)Nc1ccccc1Cl
inactive: [1] 2.75% | [2] -0.5% | [3] -4.7% | [4] 12.7% | [5] 6.1% | [6] 9.55%

O=C(O)C1CC=CCC1C(=O)O (stereo unspecified)
inactive: [1] 8.5% | [2] -7.45% | [3] -12.4% | [4] -45.9% | [5] 1.4% | [6] 9.95%

Clc1ccccc1C(N1CCCCC1)N1CCCCC1
inactive: [1] 27.9% | [2] 13.2% | [3] 19.4% | [4] 13.5% | [5] 28% | [6] 28.1%

CC/C(=N/NC(N)=O)C1C=COC=C1
inactive: [1] -5.75% | [2] 2% | [3] -0.1% | [4] -6.8% | [5] -11.8% | [6] 1.2%

O=Cc1ccccc1S(=O)(=O)O
inactive: [1] 6.65% | [2] 7.4% | [3] -6.5% | [4] -45.4% | [5] 11.2% | [6] -13.2%

CC(=Nc1ccc(C)cc1N)c1c(O)cc(C)oc1=O
inactive: [1] -8.75% | [2] -7.5% | [3] -11.4% | [4] -32.6% | [5] 1.3% | [6] -5.85%

NNC(=O)CCCO
inactive: [1] -33.9% | [2] -24% | [3] -7.5% | [4] -8% | [5] 0.4% | [6] 8.25%

CN(C)c1ccc(C2NC(c3ccccc3)c3c(ccc4ccccc34)O2)cc1 (stereo unspecified)
inactive: [1] 8.5% | [2] 2.45% | [3] -12.7% | [4] -22.8% | [5] 2.5% | [6] 0.95%

CC(CS(C)(=O)=O)S(=O)(=O)Cc1ccccc1 (stereo unspecified)
inactive: [1] -2.4% | [2] 6.05% | [3] 3.2% | [4] -28.8% | [5] 6.25% | [6] -0.45%

O=c1c2c3c(sc2nc2n1N=CN(c1ccc(Cl)cc1)C2)CCCC3
inactive: [1] 8.7% | [2] 6% | [3] 7.7% | [4] -5.45% | [5] -4.7% | [6] -32%

CCCOC1(C)Oc2cc3c(cc2C(c2cc(OC)c(OC)c(OC)c2)C1C)OCO3 (stereo unspecified)
inactive: [1] 10.3% | [2] 2.7% | [3] -4.4% | [4] 45.4% | [5] 18.6% | [6] 14.7%
